KB-V1 cytotox: kills drug-selected multidrug resistant KB-V1 cells; Potency, µM (highest dose often 46.1 µM), actives largely listed as cytotoxic; KB-V1 MDR cells viability, CellTiter-Glo, 72 h; actives 3.4% (n = 400,000); further: nearly all actives have a fitted effect of over 60% in size
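Cytotoxicity toward P-gp-expressing KB-V1 cells was determined as loss of CellTiter-Glo luminescence after 72 h at 37 degrees C. Compounds were tested in quantitative HTS format across a concentration range, with curves fitted to normalized data.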
HT1080 IDH1KD tx: toxicity to HT-1080 IDH1 knockdown cells (counter line) | HT-1080 IDH1 knockdown viability, ATP luminescence, 48 h | Potency, µM (highest dose often 46.1 µM), for the others: at the highest dose activity, negative = toxicity, hits mostly cytotoxic | actives 2% (n = 360,000) | AID 686971;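 further: 0% = DMSO wells and -100% = cell-free medium wells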
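% activity derives from luminescence (CellTiter-Glo), normalised to DMSO and no-cell wells. HT-1080-IDH1KD cells, 750/well, had 48 h compound exposure at 37 °C.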
HT1080NT lethal: kills 2HG-producing HT-1080-NT fibrosarcoma cells; HT-1080-NT fibrosarcoma viability, CellTiter-Glo ATP luminescence, 48 h; Potency, µM (titrated, usually from 46.1 µM), for inactives: at the highest dose activity, negative = less viability, hits mostly cytotoxic; actives 1.6% (n = 360,000);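 further: NT is the 2HG producing partner of a matched IDH1 knockdown line; 0% = DMSO-treated cells and -100% = media-only wells without cells; nearly all actives have a fitted effect of over 55% in size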
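750 cells/well, RPMI + 5% FBS; 2 h settle, compound pin-transfer, 48 h at 37 degrees C. CellTiter-Glo 10 min RT, luminescence. Normalized to DMSO and media-only wells.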
TDP1 cell noCPT: qHTS for Inhibitors of human tyrosyl-DNA phosphodiesterase 1 (TDP1): qHTS in cells in absence of CPT; Potency, µM (series often up to 46.2 µM), for inactives: at the highest dose activity change, negative = growth inhibition, usual class: inhibitors; DT40 Tdp1-/- hTDP1 cells, no CPT, ATP luminescence, 48 h; actives 15% (n = 420,000); AID 686978, 2013; further: nearly all actives have a fitted effect of over 55% in size
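Stably hTDP1-transfected Tdp1-null chicken DT40 cells were treated with library compounds minus camptothecin and grown for at least 48 hr at 37 °C, after which cellular ATP was quantified by luminescence.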
TDP1 cell CPT: growth inhibition of DT40 Tdp1-/-;hTDP1 cells with camptothecin (screen for TDP1 inhibitors). Potency, µM (top dose mostly 46.2 µM), without a hit: at the highest dose activity change, negative = growth inhibition, usual class: inhibitors. actives 12% (n = 420,000). chicken DT40 Tdp1-/-;hTDP1 cells + 20 nM CPT, ATP luminescence, 48 h; further: nearly all actives have a fitted effect of over 55% in size
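Chicken DT40 Tdp1-/- cells stably complemented with human TDP1 were seeded at 400 cells/well in medium containing 20 nM camptothecin, exposed to pin-transferred compounds, and grown at 37 °C for at least 48 hr. Viability was read as ATP luminescence.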
KB-3-1 cytotox: KB-3-1 parental cell cytotoxicity. KB-3-1 viability, CellTiter-Glo ATP luminescence, 72 h. Potency, µM (doses to about 46.1 µM), actives largely listed as cytotoxic. actives 1.4% (n = 400,000). AID 1347075; further: nearly all actives have a fitted effect of over 60% in size
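KB-3-1 parental drug-naive adenocarcinoma cells in DMEM/10% FBS, incubated 72 h at 37 C with pin-transferred compounds across a concentration series. Viability by CellTiter-Glo luminescence; concentration-response curves fitted after normalization.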
* = called active by the depositor. Only some compounds are listed: those with a hit (about 19% of all), similar ones and a draw of the others. The call rests on the fitted dose curve; in most records, active means well fitted curve in the direction sought with a large enough effect; inconclusive means small, poorly fitted or top-dose-only effect, or another doubt; inactive means no such curve, though single readings can be large; an effect the other way counts as inactive or inconclusive. Unless noted, on the % scale 0 is the no-effect control and ±100 the full control effect; potency means the concentration at half of the fitted maximal effect.

How did NS(=O)(=O)c1cccc(NC(=O)CC23CC4CC(C2)CC(CC(=O)Nc2cccc(S(N)(=O)=O)c2)(C4)C3)c1 do in these assays?
KB-V1 cytotox: inactive; HT1080 IDH1KD tx: 0%; HT1080NT lethal: -1%; TDP1 cell noCPT: -6%; TDP1 cell CPT: 0%; KB-3-1 cytotox: inconclusive

How did CC(C)CC1Nc2ncnc(N3CCN(c4ccccc4)CC3)c2N(Cc2ccc(Cl)cc2)C1=O (configuration not stated) do in these assays?
KB-V1 cytotox: inconclusive; HT1080 IDH1KD tx: -11%; HT1080NT lethal: -2%; TDP1 cell noCPT: 18µM*; TDP1 cell CPT: inconclusive; KB-3-1 cytotox: inactive

What do the screens show for `O=C(CCc1ccccc1)NNC(=O)COc1ccccc1Cl`?
KB-V1 cytotox: inactive; HT1080 IDH1KD tx: 11%; HT1080NT lethal: 2%; TDP1 cell noCPT: -1%; TDP1 cell CPT: -2%; KB-3-1 cytotox: inactive

Results for Cc1ccc(C(C(=O)Nc2ccc(C(C)C)cc2)N(C)C(=O)c2ccc(=O)[nH]c2)cc1 (configuration not stated) ?
KB-V1 cytotox: inactive; HT1080 IDH1KD tx: -17%; HT1080NT lethal: -4%; TDP1 cell noCPT: 18µM*; TDP1 cell CPT: -10%; KB-3-1 cytotox: inactive

Results for Cc1ccc(NC(=O)Nc2nnc(CSCCOc3ccc(Cl)cc3)s2)cc1 ?
KB-V1 cytotox: inconclusive; HT1080 IDH1KD tx: 2%; HT1080NT lethal: 2%; TDP1 cell noCPT: inconclusive; TDP1 cell CPT: -25%; KB-3-1 cytotox: inconclusive

What do the screens show for `CCC1Sc2ccc(S(=O)(=O)Nc3cc(OC)cc(OC)c3)cc2NC1=O` (configuration not stated)?
KB-V1 cytotox: inactive; HT1080 IDH1KD tx: -6%; HT1080NT lethal: inconclusive; TDP1 cell noCPT: inconclusive; TDP1 cell CPT: 16µM*; KB-3-1 cytotox: inactive

How did CC(C)CCn1cnc2c(NCc3ccccc3)ncnc21 do in these assays?
KB-V1 cytotox: 16µM*; HT1080 IDH1KD tx: 1%; HT1080NT lethal: -1%; TDP1 cell noCPT: inconclusive; TDP1 cell CPT: -16%; KB-3-1 cytotox: inactive

What do the screens show for `CCN(CCn1cccn1)C(=O)CC1C(=O)NCCN1CCc1ccccc1` (configuration not stated)?
HT1080 IDH1KD tx: 2%; HT1080NT lethal: 0%; TDP1 cell noCPT: 0%; TDP1 cell CPT: -2%

How did CCN(Cc1ccccc1)c1ccc(/C=N/NS(=O)(=O)c2cccc([N+](=O)[O-])c2)cc1 do in these assays?
KB-V1 cytotox: 16µM*; HT1080 IDH1KD tx: -2%; HT1080NT lethal: -10%; TDP1 cell noCPT: -27%; TDP1 cell CPT: -13%; KB-3-1 cytotox: inactive

What do the screens show for `COc1ccccc1N1CCN(C(CNC(=O)C(=O)NCCc2ccccc2)c2cccnc2)CC1` (configuration not stated)?
KB-V1 cytotox: inconclusive; TDP1 cell noCPT: 8.2µM*; TDP1 cell CPT: 10µM*; KB-3-1 cytotox: inconclusive

What do the screens show for `CCc1cccc(N=c2c([N+](=O)[O-])nn(-c3ccc4c(c3)OCCO4)n2O)c1`?
KB-V1 cytotox: inconclusive; HT1080 IDH1KD tx: -17%; HT1080NT lethal: -16%; TDP1 cell noCPT: 3.3µM*; TDP1 cell CPT: 1.8µM*; KB-3-1 cytotox: inactive

Results for CC1CCN(C(=S)SCc2nc(N)nc(Nc3ccccc3)n2)CC1 ?
KB-V1 cytotox: inconclusive; HT1080 IDH1KD tx: -2%; HT1080NT lethal: -7%; TDP1 cell noCPT: -12%; TDP1 cell CPT: -12%; KB-3-1 cytotox: inactive

How did CCN(CC)c1ccc(S(=O)(=O)N2CCOCC2)cc1NC(=O)COC(=O)/C=C/c1ccc(C)o1 do in these assays?
KB-V1 cytotox: inconclusive; HT1080 IDH1KD tx: -17%; HT1080NT lethal: -19%; TDP1 cell noCPT: 10µM*; TDP1 cell CPT: 13µM*; KB-3-1 cytotox: inactive

What do the screens show for `O=C(Nc1cnc2ccccc2c1)c1cccnc1`?
KB-V1 cytotox: inactive; HT1080 IDH1KD tx: inconclusive; HT1080NT lethal: -22%; TDP1 cell noCPT: -10%; TDP1 cell CPT: -20%; KB-3-1 cytotox: inconclusive

Results for Nc1ccc(C(=O)OCC(=O)NC(=O)c2ccccc2)cc1[N+](=O)[O-] ?
KB-V1 cytotox: inactive; HT1080 IDH1KD tx: 19%; HT1080NT lethal: 13%; TDP1 cell noCPT: -9%; TDP1 cell CPT: 21%; KB-3-1 cytotox: inactive

How did C[C@H](CO)N1C[C@H](C)[C@@H](CN(C)S(=O)(=O)c2ccccc2)Oc2ccc(NC(=O)NC3CCCCC3)cc2C1=O do in these assays?
KB-V1 cytotox: inactive; HT1080 IDH1KD tx: -5%; HT1080NT lethal: -2%; TDP1 cell noCPT: 21µM*; TDP1 cell CPT: inconclusive; KB-3-1 cytotox: inactive

How did COc1ccccc1CNC(=O)CN1C(=O)NC2(CCCCCC2)C1=O do in these assays?
KB-V1 cytotox: inactive; HT1080 IDH1KD tx: 15%; HT1080NT lethal: 7%; TDP1 cell noCPT: -24%; TDP1 cell CPT: 9%; KB-3-1 cytotox: inactive

What do the screens show for `COC(=O)c1cc2sc(C)cc2n1CC(=O)Nc1ccc(C)cc1Cl`?
KB-V1 cytotox: inactive; TDP1 cell noCPT: inconclusive; TDP1 cell CPT: inconclusive; KB-3-1 cytotox: inactive

What do the screens show for `O=[N+]([O-])c1cccc(/C=N/Nc2ccccn2)c1`?
KB-V1 cytotox: inactive; HT1080 IDH1KD tx: 14%; HT1080NT lethal: 17%; TDP1 cell noCPT: 1%; TDP1 cell CPT: 8%; KB-3-1 cytotox: inactive

How did CSc1ccccc1NC(=O)CN(C)CC(=O)Nc1c(F)cccc1F do in these assays?
KB-V1 cytotox: inconclusive; HT1080 IDH1KD tx: -1%; HT1080NT lethal: -4%; TDP1 cell noCPT: -28%; TDP1 cell CPT: -19%; KB-3-1 cytotox: inactive

How did NC(c1csc(NC(=O)Nc2ccc(OC(F)(F)F)cc2)n1)C1CCCCC1 (configuration not stated) do in these assays?
KB-V1 cytotox: inconclusive; HT1080 IDH1KD tx: inconclusive; HT1080NT lethal: 16µM*; TDP1 cell noCPT: 9.2µM*; TDP1 cell CPT: 10µM*; KB-3-1 cytotox: inconclusive

Results for CCOC(=O)c1c(C)oc2nc(C)nc(NCCc3ccc(OCC)c(OCC)c3)c12 ?
KB-V1 cytotox: inactive; TDP1 cell noCPT: 13µM*; TDP1 cell CPT: inconclusive; KB-3-1 cytotox: inactive

Results for CCOc1ccc(Nc2nc(NCC3CCCO3)c3ccccc3n2)cc1 (configuration not stated) ?
KB-V1 cytotox: inconclusive; HT1080 IDH1KD tx: inconclusive; HT1080NT lethal: 18µM*; TDP1 cell noCPT: 2.9µM*; TDP1 cell CPT: 26µM*; KB-3-1 cytotox: inconclusive

Results for Cc1cnc(CNc2ncnc3ccc(-c4ccccc4C)cc23)cn1 ?
TDP1 cell noCPT: inconclusive; TDP1 cell CPT: 16µM*

Source: PubChem BioAssay (National Center for Advancing Translational Sciences (NCATS))
